Shown are actives, neighbours in structure and some others; about 5.9% of the full set was active somewhere.
RORg inh = ROR gamma (mouse) transcription inhibition | P51450 | Drosophila S2 Gal4-RORgamma UAS-luciferase reporter, 20 h | Potency, µM (titrated, usually from 53.6 µM), inactives show top-dose activity change, negative = inhibition, hits mostly inhibitors | actives 5.4% (n = 310,000); note: % is set by controls: 0 for no effect and ±100 for the full control effect; nearly all actives have a fitted effect of over 60% in size
Target sequence (P51450 whole entry, looked up, the tested form may be a part): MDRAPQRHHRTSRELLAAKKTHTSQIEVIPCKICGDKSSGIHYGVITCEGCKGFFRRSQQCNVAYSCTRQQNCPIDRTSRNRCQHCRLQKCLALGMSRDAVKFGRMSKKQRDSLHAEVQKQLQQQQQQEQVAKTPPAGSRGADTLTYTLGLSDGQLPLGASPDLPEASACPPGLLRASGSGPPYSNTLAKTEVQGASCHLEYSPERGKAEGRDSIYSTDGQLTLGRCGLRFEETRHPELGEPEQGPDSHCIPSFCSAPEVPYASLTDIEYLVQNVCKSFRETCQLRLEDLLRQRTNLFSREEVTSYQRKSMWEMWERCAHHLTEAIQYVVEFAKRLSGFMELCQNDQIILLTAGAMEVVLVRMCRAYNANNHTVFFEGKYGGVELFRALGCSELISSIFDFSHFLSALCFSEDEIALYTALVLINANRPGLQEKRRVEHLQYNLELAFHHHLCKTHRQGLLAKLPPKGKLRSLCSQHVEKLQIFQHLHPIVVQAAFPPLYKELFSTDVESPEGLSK
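Using a luciferase readout, inhibitors were identified by reduced reporter activity in Drosophila cells coexpressing a copper-inducible Gal4–ROR gamma fusion and UAS-driven Photinus luciferase, incubated 20 hr after 700 uM copper sulfate.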
VP16 counter = inhibits Gal4-VP16 luciferase reporter, ROR gamma counter-screen; Drosophila S2 Gal4-VP16 UAS-luciferase, luminescence, 20 h; Potency, µM (highest dose often 53.6 µM), inactives show top-dose activity, negative = inhibition, hits mostly inhibitors; actives 3.5% (n = 310,000); AID 2546;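 note: Gal4-VP16 expression switched on by copper sulfate through the metallothionein promoter; % is set by controls: 0 for no effect and ±100 for the full control effect; nearly all actives have a fitted effect of over 50% in size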
HEK293 tox = cytotoxic in the GLP-1 receptor inverse agonist counter-screen | HEK293 cAMP-luciferase reporter cells, luminescence, 24 h | Potency, µM (titrated, usually from 38.3 µM), for inactives: at the top dose activity change, negative = inhibition, usual class: inhibitors | actives 0.13% (n = 410,000);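 note: loss of luciferase light is scored as toxicity; % is set by controls: 0 for no effect and ±100 for the full control effect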
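A 23 nL compound transfer followed 12 hours of cell culture at 37 deg C; exposure then lasted 24 hr. Luciferase assay detection reagent was dispensed and plates read for luminescence after a 12 min room-temperature wait.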
GLP-1R inv ag = GLP-1 receptor (human) inverse agonism; HEK293 GLP-1R CRE-luciferase, luminescence, 24 h; GLP-1R form is constitutively active; Potency, µM (top dose mostly 38.3 µM), inactives show at the highest dose activity change, negative = inhibition, hits mostly inhibitors; actives 1.6% (n = 410,000); AID 624417; note: % is set by controls: 0 for no effect and ±100 for the full control effect; nearly all actives have a fitted effect of over 55% in size
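Constitutively active GLP-1R drives a cAMP-responsive luciferase in stably transfected HEK293 cells; test compounds are added after overnight (12 h) attachment and left 24 hr, and signal loss in luminescence marks inhibition.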
GLP-1R agonist = GLP-1 receptor (human) agonism; P43220; HEK293 GLP-1R CRE-luciferase, luminescence, 4-6 h; cells express a hypersensitive GLP-1R form; Potency, µM (top dose mostly 45.6 µM), inactives show top-dose activation, most hits filed as activators; actives 0.007% (n = 380,000); note: % of control where 0% means no effect
* marks the source's active call; other numbers are inactive results; ? = inconclusive; · = not tested or not shown; [ ] = another dose, or the depositor's remark. Calls come from the whole dose curve; as a rule, active = well fitted curve in the direction sought with a large enough effect; inconclusive = small, poorly fitted or top-dose-only effect, or another doubt; inactive = no such curve, though single readings can be large; an effect the other way counts as inactive or inconclusive. Potency is the fitted concentration of half-maximal effect.

SMILES	RORg inh	VP16 counter	HEK293 tox	GLP-1R inv ag	GLP-1R agonist
O=C(Nc1ccc(Cl)cc1)[C@@H]1[C@@H]2C(=O)N(c3ccc(Cl)cc3)C(=O)[C@@H]2[C@H]2C=CC=NN21	-23%	-6%	-4%	-27%	-28%
O=c1[nH]c(NCCCO)nc2c1C1(CCCC1)Cc1ccccc1-2	26%	7%	0%	?	-2%
CC1Cn2c(C(=O)NCc3cccc(Br)c3)cc3cccc(c32)S1 (configuration not stated)	·	·	1%	?	·
CCOc1ccc(C(=O)OCC(=O)N(Cc2ccccc2)Cc2ccccc2)cc1OC	·	·	-10%	10µM*	5%
Cc1cccc(C)c1NC(=S)N(Cc1ccccc1)Cc1cccnc1	?	12%	7%	-1%	5%
CCC1OC(=O)C[C@@H](O)[C@H](C)[C@@H](OC2OC(C)CC(N(C)C)C2O)[C@@H](CC=O)C[C@@H](C)C(=O)/C=C/[C@]2(C)OC2C1C (some centres not stated)	4%	-19%	·	·	-3%
Cc1cccc(CN2C(=O)c3ccccc3Sc3ccc(C(=O)NC4CCCCC4)cc32)c1	·	·	5%	?	·
O=C(N(c1ccccc1)c1ccccc1)N(c1ccccc1)c1ccccc1	5%	2%	-1%	?	5%
NCC[C@H](O)C(=O)N[C@@H]1C[C@H](N)[C@@H](O[C@H]2O[C@H](CN)CC[C@H]2N)[C@H](O)[C@H]1O[C@H]1O[C@H](CO)[C@@H](O)[C@H](N)[C@H]1O	6%	5%	·	·	27%
C/C(Cn1cnc([N+](=O)[O-])n1)=N\NC(=O)c1ccc(Br)cc1	?	-4%	10%[1.53 µM]	3%	-9%
COc1cc(CNn2cn[nH]c2=S)cc(Cl)c1OCc1ccc(F)cc1	7.1µM*	4µM*	-13%	?	0%
CCNC(=S)N=Nc1c(O)[nH]c2ccc(C(C)C)cc12	2.8µM*	7.1µM*	?	?	-3%
O=C(N/N=C/c1cc([N+](=O)[O-])ccc1O)C1CCCCC1	0.5µM*	2.5µM*	?	?	-7%
Cc1ccc(C(CNC(=O)Nc2ccc(Cl)cc2)N2CCN(C)CC2)cc1 (configuration not stated)	-20%	5%	0%	8.9µM*	-6%
COc1cc(C2CC(=O)N(Cc3cccc(F)c3)c3ccccc3S2)cc(OC)c1OC (configuration not stated)	·	·	0%	-16%	-10%
CN(CCO)CC(O)CN(c1ccccc1)c1ccccc1 (configuration not stated)	12%	2%	-23%	?	-3%
O=C(CP(=O)(c1ccccc1)c1ccccc1)N/N=C/c1cc(Br)cc(Br)c1O	1.1µM*	2.5µM*	13%[1.53 µM]	0%	0%
Cc1cc(S(=O)(=O)NCc2ccccc2)ccc1OCC(=O)NCc1ccccn1	14%	-19%	-5%	5%	-2%
COc1ccc(C2C(O)C(c3c[nH]c4ccccc34)=NN2C(=O)CCl)cc1 (configuration not stated)	13µM*	10µM*	11µM*	?	1%
CCOc1ccc(OCCn2c(=S)[nH]c3c(N)ncnc32)cc1	2.5µM*	4%	0%	47%	-2%
COCCCNC(=O)c1cc2cc(Br)ccc2oc1=O	11%	-1%	12%	2%	0%
Clc1cccc(N2CCN(c3nc4ccccc4n4nnnc34)CC2)c1	·	·	7%	20%	·
C#CCn1cnc2c(cnn2-c2ccc(F)cc2)c1=O	·	·	-10%	2%	·
CN(C)c1ccc(-c2ccc3ncnc(NC4CC4)c3c2)cc1	26%	-4%	·	·	·
CCCN(CC(=O)Nc1ccccc1C)C(=O)c1ccc2ccccc2n1	·	·	-1%	-14%	16%
SMILES	RORg inh	VP16 counter	HEK293 tox	GLP-1R inv ag	GLP-1R agonist
CCn1cc(C(=O)N2CCCC2)c(=O)c2cc(S(=O)(=O)N3CCOCC3)ccc21	4.5µM*	3%	4%	7%	-9%
O=C(CSc1ccc(-c2cccnc2)nn1)c1ccc([N+](=O)[O-])cc1	1%	1%	-6%	5%	12%
O=C(Nc1nc2ccc(F)cc2s1)C1=COCCO1	·	·	15%	?	-21%
C#CC(=O)N(c1cccc(OC)c1)C(C(=O)NC1CCCC1)c1cccs1 (configuration not stated)	1.6µM*	5µM*	?	3.2µM*	-4%
CCC1(C)Cc2nc3[nH]c(=S)n(-c4ccc(C)cc4)c(=O)c3cc2CO1 (configuration not stated)	1.3µM*	14µM*	-8%	2%	2%
CCC1=NN(C(=O)c2ccc(Cl)cc2)C(O)(c2ccc(C)cc2)C1 (configuration not stated)	18µM*	25µM*	?	2.8µM*	8%
CC(C)CCNC(=O)CN1C(=O)c2cccnc2Sc2ccccc21	·	·	7%	11%	·
COC(=O)c1cc(OC)c(OC)cc1NC(=S)N1CCN(c2ccccn2)CC1	11µM*	6%	-25%	4%	16%
CCn1cnc2cc(NCc3cccs3)ccc21	-18%	3%	-6%	14%	-2%
COc1ccc(C(=O)NC(=S)N2CCN(c3ccc([N+](=O)[O-])cc3)CC2)cc1	0.63µM*	0.89µM*	?	?	-3%
CCCN1C(=O)c2ccccc2NC1c1ccc(Cl)c(Cl)c1 (configuration not stated)	-39%	-1%	-12%	11µM*	3%
Cc1ccc(C(c2c(C)n(C)n(-c3ccccc3)c2=O)c2c(C)n(C)n(-c3ccccc3)c2=O)s1	4.5µM*	7.1µM*	-3%	?	10%
C#CCCCO/N=C1/C[C@@H](O)[C@@H](O)[C@@H]2[C@@H]3C(=O)N(Cc4ccc5c(c4)OCO5)C(=O)[C@H]3CC[C@H]12	-1%[10 µM]	5%[10 µM]	·	·	·
O=C(c1cc(-c2ccc(Br)cc2)nc2ccccc12)N1CCN(c2ccccc2O)CC1	·	·	?	2.5µM*	7%
CN1CCc2ccc3c4c2[C@]1(C)Cc1cccc(c1-4)OCO3	-21%	-2%	·	·	·
CCOc1ccc(N(CC(=O)Nc2cccc(OC)c2)S(=O)(=O)c2c(C)noc2C)cc1	?	?	18%	?	14%
CCOC(=O)C1CCN(C(=S)Nc2cc(C)ccc2C)CC1	18µM*	?	-22%	-1%	-2%
COc1cc(-c2nc3ncccn3c2Nc2ccc(C)cc2C)ccc1O	·	·	-19%	-24%	·
Cc1ccc(NC(=S)Nc2nc(CC(=O)Nc3ccccc3)cs2)cc1	1.4µM*	5.6µM*	-20%	-5%	0%
COc1ccc(OC2CCN(S(=O)(=O)c3ccc(OC)cc3)CC2)cc1	?	-3%	10%	10µM*	5%
CC(C)N(Cc1ccccc1)C(=O)CN1C(=O)COc2ccc(S(=O)(=O)N3CCCCCC3)cc21	24%	0%	-5%	7.9µM*	-2%
COc1ccc(/C=N\NC(=O)c2c(C)nc3ccc(Br)cn23)cc1	10µM*	-102%	?	-46%	-5%
CCN1CCN(c2ncnc3c2cnn3-c2ccc(F)cc2)CC1	·	·	0%	8%	·
Cc1ccc(S(=O)(=O)NNC(=S)Nc2c(Cl)cccc2Cl)cc1	10µM*	?	2%	0%	5%

High-throughput results deposited in PubChem BioAssay by National Center for Advancing Translational Sciences (NCATS).
